In the library only some 4.1% were active in any assay of this set; here they are far more common.
hgDAF-12 ag – agonists of H. glycines DAF-12 nuclear receptor | HEK293 GAL4-hgDAF12 UAS-luciferase reporter, agonist luminescence; normalized to butyrate control | activation, % at 6.8 µM | 1.8% of 370,000 active | AID 687014;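 active = activation above a cutoff set at the mean of all screened compounds plus 3 SD, cut at about 10% in these data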
ssDAF12 agonist – S. stercoralis DAF-12 activation, primary screen; activation, % at 6.8 µM; 1% of 370,000 active; HEK293 ssDAF-12/GRIP1 lit1-tk-luc reporter, luminescence; % of 3 µM dafachronic acid response; AID 652126;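 active = activation above the mean over all tested compounds plus 3 SD, cut at about 0.9% in these data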
DAX1 inh-1 – DAX1 (NR0B1) inhibition, primary screen | 1.1% of 370,000 active | HEK293T StAR-luciferase reporter, SF-1/DAX-1 repression relief | inhibition, % at 6.8 µM;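 active = inhibition above the mean over all tested compounds plus 3 SD, cut at about 3.6% in these data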;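 also: higher inhibition means more luminescence from relief of DAX-1 repression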
hcDAF12 agonist – activates DAF-12 receptor from parasite H. contortus; HEK293 hcDAF-12 lit1-tk-luc reporter, luminescence; 0% DMSO, 100% Δ7-dafachronic acid; 1.4% of 370,000 active; activation, % at 6.8 µM;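 active = activation above the mean of all tested compounds plus 3 SD, cut at about 5.5% in these data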
DAX1 inh-2 – inhibits human nuclear receptor DAX1 | P51843 | HEK293 Gal4-DAX1 luciferase reporter, luminescence | inhibition, % at 6.75 µM | 0.99% of 340,000 active | AID 504766;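 active = inhibition above the mean over all tested compounds plus 3 SD, cut at about 4.2% in these data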;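 also: inhibition shows as a rise in luminescence from relieved DAX1 repression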
Target sequence (P51843 207-470 limits assumed): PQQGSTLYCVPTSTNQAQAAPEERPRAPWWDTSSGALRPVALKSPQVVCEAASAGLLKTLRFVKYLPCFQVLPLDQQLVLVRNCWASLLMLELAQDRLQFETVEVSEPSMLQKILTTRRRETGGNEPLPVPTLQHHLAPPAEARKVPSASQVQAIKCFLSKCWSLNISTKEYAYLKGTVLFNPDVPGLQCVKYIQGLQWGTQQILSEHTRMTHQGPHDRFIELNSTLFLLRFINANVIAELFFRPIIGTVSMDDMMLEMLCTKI
A number is an active result; – = inactive; · = no result given.

SMILES	hgDAF-12 ag	ssDAF12 agonist	DAX1 inh-1	hcDAF12 agonist	DAX1 inh-2
CCOc1cccc(C(=O)Nc2ccc3c(c2)OCCO3)c1	–	0.9	–	–	–
Cc1ccc(CNC(=O)Nc2ccccc2)c(C)c1	13	–	–	–	–
Cc1cc(C)cc(C(O)c2ncc(-c3ccccc3C)[nH]2)c1 (stereo not drawn)	–	–	–	–	·
COc1ccc(NC(=O)/C=C/c2ccc(F)cc2)cn1	–	–	–	–	–
Cc1ccc2c(c1)NC(=O)CC(c1ccccc1)=N2	–	–	–	–	–
Cc1ccccc1-c1cccc(CN2CCN(C)C(CCO)C2)c1 (stereo not drawn)	–	–	–	–	4.6
Cc1cc(N)ncc1[N+](=O)[O-]	–	–	–	–	4.2
O=C(CC1C[C@H](C(=O)N2CCOCC2)[C@@]2(CCC3CCCC3)c3[nH]c4ccccc4c3CCN2C1=O)NCCC1=CCCCC1 (stereo partly drawn)	–	–	–	–	–
Cc1ccccc1S(=O)(=O)/N=C(/Nc1c(C)n(C)n(-c2ccccc2)c1=O)c1ccccc1	–	–	–	–	–
COc1ccc(CNc2nc3nc(C)cc(C)n3n2)cc1	–	–	–	–	–
O=C(c1cc(-c2cccc(Cl)c2)on1)N1CCOCC1	11	–	–	–	–
Cc1nc2sccn2c(=O)c1S(=O)(=O)N1CCN(c2ccccc2F)CC1	–	–	–	–	·
O=C(NNC1=C(C(=O)C(F)(F)F)CCC1)c1cccc(Cl)c1	12.9	–	–	–	5.2
COc1cccc(-c2sc3ccc(OC)cc3c2-c2cnc(N3CCOCC3)nc2)c1	10.9	–	–	–	·
Cc1c(CC(=O)O)c(=O)oc2c(C)c(OCc3nn[nH]n3)ccc12	–	–	–	–	–
CCOc1cc(C(=O)N(C)CC(=O)Nc2cccc(F)c2)ccc1OCC(=O)N1CCCCC1	–	1.3	–	–	–
Cc1cc(C(=O)NNc2ccccc2F)no1	–	–	–	–	7.2
CCOC(=O)C(NC(=O)Nc1ncccn1)(Oc1ccccc1)C(F)(F)F (stereo not drawn)	–	–	4.2	–	–
CC(=O)Cn1ncc(Br)c(Br)c1=O	–	–	–	–	6.6
O=C(CSc1ncn(-c2ccccc2)n1)NCc1ccccc1	–	–	–	–	–
Cc1ccc2nc(NC(=S)NC(=O)c3ccco3)sc2c1	11.9	–	–	–	5.2
COc1ccccc1CNC(=O)CSc1ccccc1	10.6	–	–	–	–
O=C(N/N=C/c1ccc(OCC(=O)N2CCCCC2)cc1)c1ccccc1O	–	1.7	–	–	–
O=C1Nc2ccc(Br)cc2/C1=C/C1CC=CCC1 (stereo not drawn)	–	1.0	–	–	–
COC(=O)[C@]12C[C@H](CC(=O)NCc3cccc(C(F)(F)F)c3)C(=O)N(Cc3ccc(Cl)cc3Cl)C1=C[C@H](C(C)(C)C)O[C@@H]2C	–	–	–	–	·
SMILES	hgDAF-12 ag	ssDAF12 agonist	DAX1 inh-1	hcDAF12 agonist	DAX1 inh-2
O[C@H]1C[C@H](c2ccccc2)N(CC2CCCCC2)C[C@@H]1n1cc(C2CC2)nn1	–	–	3.7	–	–
O=S(=O)(c1ccc(Cl)c(NC(=S)Nc2cccc(O)c2)c1)N1CCOCC1	–	–	–	–	–
O=C(Nc1ccc([N+](=O)[O-])cc1)N1CCCCCC1	–	–	4.1	–	–
COC(=O)c1ccc(NC(=O)C(=O)N2CCN(C(=S)Nc3ccc(C)cc3)CC2)cc1	–	–	–	–	–
O=C(Nc1ccccc1O)c1cc2cc(Br)ccc2oc1=O	–	1.1	–	–	–
O=C(NNc1nc2c(F)cccc2s1)c1cc(=O)c2ccccc2o1	–	–	–	6.2	–
Cc1ccc(C(=O)N2CCC(C(=O)NC3CCCC3)CC2)cc1	–	–	–	–	4.3
O=S(=O)(c1ccc(CN2CCOCCOCCN(Cc3ccc(S(=O)(=O)C(F)(F)F)cc3)CCOCC2)cc1)C(F)(F)F	–	–	·	–	·
Cc1ccc(NC(=O)c2ccc(COc3ccccc3[N+](=O)[O-])o2)nc1	–	–	–	–	–
O=C(NNC(=O)c1ccc(NC(=O)c2ccccc2)cc1)c1ccc(F)cc1	–	–	–	–	–
Cc1cnc(-c2nc3ccccc3n2C(C(=O)NC(C)(C)C)c2ccncc2)cn1 (stereo not drawn)	11	–	–	–	·
CCOCCCNC(=O)CCC(=O)NNc1nc2ccccc2c2nc(C)nn12	–	–	–	–	–
COc1ccc(Cn2cc(CN3[C@@H](CC(C)C)COc4cccc(F)c4S3(=O)=O)nn2)cc1	–	–	–	–	·
Cc1nn(-c2ccccc2)c2c1C(c1ccc(F)cc1F)C(C#N)=C(N)O2 (stereo not drawn)	–	–	–	–	–
Cc1cccc2sc(NNC(=O)c3cc(=O)c4ccccc4o3)nc12	–	1.4	–	6.0	–
CCC(C)N1CCCC1C(=O)Nc1c(C)cc(C)cc1C (stereo not drawn)	–	–	–	–	–

Screening results (PubChem)
